High-throughput results (PubChem BioAssay)
IL1B secr inh: inflammasome signaling inhibition, IL-1 beta readout | THP-1 LPS/ATP IL-1B secretion, AlphaLISA, 16 h; active compounds read low | activity change, % at 57.5 µM | 360,000 tested, 4.7% active | AID 743279; in the data active = activity change below about -50%; inconclusive = mostly about -30% to -49%
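THP-1 cells pretreated 1 hr with compounds (up to 57.5 uM final), then stimulated with LPS (250 ng/mL final) plus ATP (1.25 mM final); secreted IL-1B measured by AlphaLISA after 16 hr, decreased signal indicating inhibition.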
CtBP-E1A inh: inhibitors of CtBP/E1A interaction | AlphaScreen GST-E1A/His-CtBP binding, 1536-well; active compounds read low | activity change, % (concentration not given with the values) | 340,000 tested, 0.49% active; in the data active = activity change below about -65%; inconclusive = mostly about -30% to -63%
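In 5 uL wells, 23 nL compound meets equimolar GST-E1A and His-CtBP (5X stock 125 nM each) for 2 h, 37 °C. Beads (5X, 50 ug/mL) then 1 h, 37 °C, dark.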
TDP1 cell CPT: DT40-hTDP1 cell growth loss with CPT | chicken DT40 Tdp1-/-;hTDP1 cells + 20 nM CPT, ATP luminescence, 48 h | Potency, µM (series often up to 46.2 µM), without a hit: top-dose activity change, negative = growth inhibition, most hits filed as inhibitors | 420,000 tested, 12% active | AID 686979; note: potency is the fitted concentration of half-maximal effect; nearly all actives have a fitted effect of over 55% in size
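Chicken DT40 Tdp1-/- cells complemented with human TDP1, 400 cells/well, exposed to compounds plus 20 nM camptothecin for at least 48 h at 37 C; viability read as ATP content by CellTiter-Glo luminescence.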
Six1-Eya2 blk: blocks human Six1 binding to Eya2; Q15475+O00167; AlphaScreen GST-Six1/His-Eya2 binding, biochemical; active compounds read low; activity change, % (no concentration beside the values); 360,000 tested, 0.56% active; in the data active = activity change below about -65%; inconclusive = mostly about -30% to -63%
Target sequence (O00167 whole entry, looked up): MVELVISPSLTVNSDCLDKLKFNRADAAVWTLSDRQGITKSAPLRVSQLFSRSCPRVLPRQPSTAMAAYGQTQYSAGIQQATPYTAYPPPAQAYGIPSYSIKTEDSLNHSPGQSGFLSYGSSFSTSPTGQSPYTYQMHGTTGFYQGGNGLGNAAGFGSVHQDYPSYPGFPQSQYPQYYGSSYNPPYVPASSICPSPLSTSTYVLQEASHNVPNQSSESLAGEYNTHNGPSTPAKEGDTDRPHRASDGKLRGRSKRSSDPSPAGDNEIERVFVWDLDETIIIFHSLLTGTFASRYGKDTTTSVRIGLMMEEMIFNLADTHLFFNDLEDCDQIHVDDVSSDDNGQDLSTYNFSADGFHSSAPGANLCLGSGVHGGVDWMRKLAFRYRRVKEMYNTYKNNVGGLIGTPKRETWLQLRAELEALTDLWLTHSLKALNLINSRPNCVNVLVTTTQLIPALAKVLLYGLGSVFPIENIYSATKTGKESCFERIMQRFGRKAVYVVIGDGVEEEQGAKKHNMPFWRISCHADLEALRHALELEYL
Target sequence (Q15475 whole entry, looked up): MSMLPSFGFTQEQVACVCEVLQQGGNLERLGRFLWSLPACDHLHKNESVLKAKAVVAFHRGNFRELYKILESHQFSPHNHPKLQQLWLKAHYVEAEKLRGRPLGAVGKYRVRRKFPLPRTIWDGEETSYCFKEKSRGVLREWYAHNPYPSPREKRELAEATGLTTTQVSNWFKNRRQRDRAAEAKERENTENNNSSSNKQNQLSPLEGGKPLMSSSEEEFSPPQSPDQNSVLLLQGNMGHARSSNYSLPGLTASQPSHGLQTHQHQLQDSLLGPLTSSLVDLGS
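AlphaScreen luminescence read after one hour at 37 °C in darkness. Pin-transferred compounds met GST-Six1 and His-Eya2 protein (5X stock 250 nM/500 nM) plus glutathione donor and Ni-chelate acceptor beads (5X, 50 ug/mL).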
TDP1 cell noCPT: qHTS for Inhibitors of human tyrosyl-DNA phosphodiesterase 1 (TDP1): qHTS in cells in absence of CPT; Potency, µM (top dose mostly 46.2 µM), inactives show top-dose activity change, negative = growth inhibition, actives largely listed as inhibitors; 420,000 tested, 15% active; AID 686978, 2013; DT40 Tdp1-/- hTDP1 cells, no CPT, ATP luminescence, 48 h; note: potency is the fitted concentration of half-maximal effect; nearly all actives have a fitted effect of over 55% in size
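Chicken DT40 Tdp1-/- cells complemented with human TDP1, screened without camptothecin (DMSO vehicle only), 400 cells/well. Compounds pin-transferred, cells incubated at 37 °C for at least 48 hr. Growth read as ATP-dependent luminescence (CellTiter-Glo, 30 min at RT).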
TDP1 block: inhibitors of human tyrosyl-DNA phosphodiesterase TDP1. Q9NUW8. Potency, µM (series often up to 130 µM), for the others: at the highest dose activity change, negative = inhibition, hits mostly inhibitors. 350,000 tested, 0.28% active. recombinant TDP1, AlphaScreen DNA substrate cleavage; note: potency is the fitted concentration of half-maximal effect; nearly all actives have a fitted effect of over 40% in size
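Tdp1 1 nM final; 15 min RT w/ cpd; substrate 15 nM, 5 min; beads 10 ug/ml, 10 min; AlphaScreen read. Neg ctrl: no enzyme.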
Numbers without * were called inactive; ? = inconclusive; . = not tested or not shown; [ ] = dose if it differs, or a comment. Most compounds without a hit are left out; they make up all but 18% or so of the library. Unless noted, calls come from the whole dose curve; as a rule, active = well fitted curve in the direction sought with a large enough effect; inconclusive = small, poorly fitted or top-dose-only effect, or another doubt; inactive = no such curve, though single readings can be large; an effect the other way counts as inactive or inconclusive. % is set by controls: 0 for no effect and ±100 for the full control effect.

SMILES	IL1B secr inh	CtBP-E1A inh	TDP1 cell CPT	Six1-Eya2 blk	TDP1 cell noCPT	TDP1 block
N#Cc1ccccc1S(=O)(=O)N1CCN(CC(=O)Nc2ccnn2C2CCCC2)CC1	22	2	-1%	6	-15%	1%
CCC(=O)N1CCc2cc(Br)cc(S(=O)(=O)CCC(=O)NCc3ccc(Cl)cc3)c21	.	.	?	.	?	6%
Cc1nc2scc(C)n2c(=O)c1S(=O)(=O)Nc1ccc(N2CCN(C(=O)C(C)C)CC2)cc1	21	.	?	1	?	3%
Nc1nonc1-n1nnc(C(=O)N/N=C/c2cccc(Cl)c2Cl)c1CN1CCCC1	26	6	8.2µM*	13	15µM*	1%
Cc1ccccc1OCCCSc1nc2ccccc2[nH]1	-81*	13	?	5	16µM*	3%
CCCN1Cc2cccc(C(N)=O)c2C1=O	41	4	8.2µM*	-7	?	6%
C[C@@H]1CN([C@H](C)CO)C(=O)CCCn2nncc2CO[C@H]1CN(C)S(=O)(=O)c1ccccc1	13	5	-1%	8	?	.
O=C(NCC1CCN(c2ccc(S(=O)(=O)N3CCOCC3)cc2)CC1)Nc1ccccc1	0	16	?	-2	23µM*	.
Cc1nc2nc(CNC(=O)OC(C)(C)C)nn2c(C)c1CCC(=O)NCc1ccc(F)cc1	.	.	1%	.	-16%	-3%
Cc1cccc(-n2c(SCC(=O)N3CC(=O)Nc4ccccc43)nc3ccccc3c2=O)c1C	-62*	.	?	-2	18µM*	2%
O=C(NCC1CCN(c2ccc(S(=O)(=O)N3CCOCC3)cc2)CC1)Nc1ccccc1F	-12	-15	?	-5	21µM*	7%
O=c1[nH]nc(N2CCOCC2)c(=O)[nH]1	1	4	?	3	16µM*	-1%
O=C1c2ccccc2C(Nc2ccc(S(=O)(=O)N3CCCCCC3)cc2)N1Cc1ccco1 (stereo unspecified)	-4	25	21µM*	-2	16µM*	5%
COc1cccc(NC(=O)C2(C)CCN2C(=O)Cc2ccc(C(C)C)cc2)c1 (stereo unspecified)	20	10	18µM*	2	?	.
COCCn1cc(C(=S)N2CCCCC2)c2ccccc21	-19	-16	0%	1	?	-5%
NNC(=O)CNC(c1ccccc1)c1cc(Br)ccc1NC(=O)c1ccc(Br)cc1 (stereo unspecified)	-63*	-3	?	6	-19%	0%
COc1ccc(NC(=O)c2cc([N+](=O)[O-])ccc2N2CCCC2)cc1	7	13	4%	-1	-5%	3%
COc1ccc(OC)c(-c2cc(C(=O)N/N=C/c3cc(OC)c(OC)cc3OC)c3ccccc3n2)c1	?	-14	16µM*	19	9.2µM*	.
Cc1cccc(-c2noc(CCC(=O)Nc3ccccc3)n2)c1	12	17	?	1	?	7%
CC(=O)Nc1ccc(S(=O)(=O)NC(=O)C23CC4CC(CC(C4)C2)C3)cc1	6	7	-1%	8	1%	-2%
COC(=O)C(Cc1c[nH]c2ccccc12)NC(=O)c1cncc(Br)c1 (stereo unspecified)	26	-4	-8%	-22	16%	.
COc1ccc(NC(=O)CCCCn2c(=O)[nH]c3ccccc3c2=O)cc1	10	-1	10%	2	-16%	1%
COc1ccc(-c2ccc(-c3cc(=O)oc4cc(OC)c(OC)c(OC)c34)cc2)cc1F	-18	8	18µM*	7	23µM*	-3%[56.1 µM]
CCCCN(CC)CCCNC(=O)C1CCN(c2nc3ccc(CC)cc3s2)CC1	.	.	12µM*	.	13µM*	9%
